# Bioassay records as filed in PubChem BioAssay.
# ELG1 DNA repair: blocks ELG1-dependent DNA repair in HEK293T cells | HEK293T ELG1-luciferase reporter, luminescence, 16 h; DNA damage induced by 5-fluorouridine | Potency, µM (highest dose often 46.1 µM), actives largely listed as inhibitors | 2.3% of 330,000 active | AID 504467; also: nearly all actives have a fitted effect of over 55% in size
#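 Quantitative HTS, concentration-response format. 2,000 cells/well co-treated with 5-fluorouridine and compound, 16 hr in 5% CO2 at 37 °C; ONE-Glo luminescence read after 30 min.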
# Gal4-VP16 FLuc: inhibits Gal4-VP16 luciferase reporter, ROR gamma counter-screen; AID 2546; Drosophila S2 Gal4-VP16 UAS-luciferase, luminescence, 20 h; 3.5% of 310,000 active; Potency, µM (doses to about 53.6 µM), usual class: inhibitors;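 also: Gal4-VP16 expression switched on by copper sulfate through the metallothionein promoter; nearly all actives have a fitted effect of over 50% in size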
# RORgamma inh: ROR gamma (mouse) transcription inhibition | Drosophila S2 Gal4-RORgamma UAS-luciferase reporter, 20 h | Potency, µM (highest dose often 53.6 µM), most hits filed as inhibitors | 5.4% of 310,000 active; also: nearly all actives have a fitted effect of over 60% in size
#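 Luminescence from a UAS-regulated Photinus luciferase reporter in stably transfected Drosophila Schneider cells is measured; decreased signal marks ROR gamma inhibition. Fusion expression is induced by 700 uM copper sulfate for 20 hr.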
# TDP1 cell CPT: growth inhibition of DT40 Tdp1-/-;hTDP1 cells with camptothecin (screen for TDP1 inhibitors); chicken DT40 Tdp1-/-;hTDP1 cells + 20 nM CPT, ATP luminescence, 48 h; Potency, µM (highest dose often 46.2 µM), most hits filed as inhibitors; 12% of 420,000 active; also: nearly all actives have a fitted effect of over 55% in size
#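 Chicken DT40 Tdp1-/- cells stably complemented with human TDP1 were seeded at 400 cells/well in medium containing 20 nM camptothecin, exposed to pin-transferred compounds, and grown at 37 °C for at least 48 hr. Viability was read as ATP luminescence.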
# ALOX12 inh: blocks human arachidonate 12S-lipoxygenase. P18054. purified 12hLO, xylenol orange hydroperoxide absorbance. Potency, µM (doses to about 108 µM), actives largely listed as inhibitors. 1.1% of 580,000 active
# Target sequence (P18054 whole entry, looked up): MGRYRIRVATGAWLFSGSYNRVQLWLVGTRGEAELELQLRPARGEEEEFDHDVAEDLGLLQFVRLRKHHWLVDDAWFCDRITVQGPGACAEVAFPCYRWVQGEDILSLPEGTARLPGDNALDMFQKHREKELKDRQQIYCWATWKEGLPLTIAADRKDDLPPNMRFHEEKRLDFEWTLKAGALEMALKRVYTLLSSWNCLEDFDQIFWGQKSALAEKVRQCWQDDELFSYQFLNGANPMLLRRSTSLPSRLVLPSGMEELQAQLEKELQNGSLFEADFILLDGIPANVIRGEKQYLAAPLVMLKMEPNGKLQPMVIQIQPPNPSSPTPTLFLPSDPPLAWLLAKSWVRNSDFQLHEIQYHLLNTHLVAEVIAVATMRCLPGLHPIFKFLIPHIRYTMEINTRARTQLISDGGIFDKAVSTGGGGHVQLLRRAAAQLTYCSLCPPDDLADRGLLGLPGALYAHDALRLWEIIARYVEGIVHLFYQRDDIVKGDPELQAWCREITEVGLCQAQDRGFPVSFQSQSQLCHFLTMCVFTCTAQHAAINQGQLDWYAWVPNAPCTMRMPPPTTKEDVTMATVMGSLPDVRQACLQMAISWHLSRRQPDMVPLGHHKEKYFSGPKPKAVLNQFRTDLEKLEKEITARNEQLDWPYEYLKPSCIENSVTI
#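 Purified human 12hLO (150 nM final) in 25 mM Hepes, 0.01% Triton X-100, pH 7.0 was preincubated 15 min at room temperature with compound. Then 40 uM arachidonic acid was added, 30 min. Hydroperoxide was read by Fe-XO absorbance ratio 573/405 nm.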
# TDP1 cell noCPT: qHTS for Inhibitors of human tyrosyl-DNA phosphodiesterase 1 (TDP1): qHTS in cells in absence of CPT. Potency, µM (doses to about 46.2 µM), hits mostly inhibitors. 15% of 420,000 active. DT40 Tdp1-/- hTDP1 cells, no CPT, ATP luminescence, 48 h; also: nearly all actives have a fitted effect of over 55% in size
#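 No-CPT arm: Tdp1-/-;hTDP1 DT40 cells (400/well) plus compounds, incubated ≥48 hr at 37 °C. Readout CellTiter-Glo luminescence.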
# A number is an active result; n = inactive; u = inconclusive; x = no result given; [ ] = dose if it differs, or a comment. Hits are enriched below; roughly 15% of the tested compounds scored in any of these assays. Calls follow the shape of the dose curve; as a rule, active = well fitted curve in the direction sought with a large enough effect; inconclusive = small, poorly fitted or top-dose-only effect, or another doubt; inactive = no such curve, though single readings can be large; an effect the other way counts as inactive or inconclusive.
SMILES,ELG1 DNA repair,Gal4-VP16 FLuc,RORgamma inh,TDP1 cell CPT,ALOX12 inh,TDP1 cell noCPT
CC1(C)c2ssc(=S)c2-c2ccccc2N1C(=O)CSC1=NCCS1,n,n,11µM,u,n,u
CCC1CN(C(=O)Nc2cc(C)cc(C)c2)c2ccccc2O1 (centres undefined),x,x,x,u,n,u
COc1cc(N(C)C)ccc1C=c1c2ccccc2n2c1cc(-c1ccccc1)[n+]2C,x,x,x,0.52µM,u,0.37µM
CN(C(=O)CCC1CCCCC1)C1(c2ccccc2Cl)CCCCC1=O (centres undefined),x,x,x,x,n,x
Cc1cc(N2CCOCC2)nc2ccc(NC(=S)NCc3ccc4c(c3)OCO4)cc12,u,u,22µM,u,n,18µM
Cc1ccc(Cl)cc1NC(=S)NN,n,u,8.9µM,u,u,u
NC1=C(Cl)C(=O)c2ccccc2C1=O,x,x,x,5.2µM,u,4.6µM
CCN1CCCC(OC(=O)c2cc(-c3ccc(C)cc3)nc3ccccc23)C1 (centres undefined),n,n,u,u,u,16µM
O=C(C1CCCN(S(=O)(=O)c2ccccc2)C1)N1CCCCC1 (centres undefined),n,n,n,n,n,n
COc1ccccc1C(=O)N1CCCN(c2nnc3cccc(C)n23)CC1,x,x,x,x,n,x
CCOc1ccc(N2C(=O)CC(Sc3nccc(C)n3)C2=O)cc1 (centres undefined),n,x,n[0.365 µM],u,n,u
O=C(NCCCn1ccnc1)c1sc2cc([N+](=O)[O-])ccc2c1Cl,x,x,x,13µM,u,16µM
Cc1cc(=S)n2cn[nH]c2n1,x,x,x,x,0.447µM,x
CC(C)CC(=O)NCC1Cn2cccc2C(=O)N1Cc1ccccc1 (centres undefined),x,x,x,x,n,x
O=C(Cn1cccc1-c1nc(-c2ccccc2)no1)Nc1cc(F)ccc1Cl,x,x,x,x,n,x
COc1ccc(-c2cc(C(F)(F)F)nc(SCCC(=O)NCc3ccccc3)n2)cc1,u,u,n,u,n,18µM
Cc1cc(NC(=O)NC(=O)c2ccccc2NC(=O)CN(C)C)ccc1Oc1ncc(Br)cn1,x,x,x,3.7µM,n,4.1µM
CC1=NN(C(N)=S)C(=O)C1N=Nc1ccc(C)c(Br)c1 (centres undefined),u,2.82µM,0.708µM,13µM,n,16.4µM
O=C(/C=C/c1ccccc1)Nc1cccc(S(=O)(=O)Nc2ccccc2F)c1,n,u,n,15µM,22µM,15µM
Cc1cccc(N2C(=O)CC(Sc3nccc(C)n3)C2=O)c1 (centres undefined),n,u,u,u,n,n
CCn1c(C(=O)N2CCC(C(=O)NCCCSC3CCCCC3)CC2)cc2sccc21,21µM,14µM,n,u,n,18µM
CCc1ccccc1NC(=O)c1cc2c(Cl)nc3ccccc3c2s1,x,x,x,u,n,u
COc1ccc(C(=O)Nc2cccc3cccnc23)cc1OC,u,n,n,u,n,u
Cc1ccc2nc(Cl)c3cc(C(=O)NCCCN(C)Cc4ccccc4)sc3c2c1,x,x,x,u,n,10.3µM
Cc1ccccc1-c1nc2cc(NC(=O)Cc3ccc(Cl)cc3)ccc2o1,x,x,x,u,n,20.6µM
SMILES,ELG1 DNA repair,Gal4-VP16 FLuc,RORgamma inh,TDP1 cell CPT,ALOX12 inh,TDP1 cell noCPT
O=C(N/N=C/c1cccc2ccccc12)c1ccccc1Cl,n,n,n,n,u,n
Cc1cc(C(=O)Cn2c(=O)c3c(ncn3C3CCCC3)n(Cc3ccccc3)c2=O)c(C)n1C,x,x,x,x,n,x
C(=C\c1ccccc1)/C=N/Nc1nc(N2CCOCC2)nc(N2CCOCC2)n1,n,n,n,n,u,u
CCOc1cccc(C2c3c(oc4ccc(F)cc4c3=O)C(=O)N2CCc2ccc(OC)cc2)c1 (centres undefined),x,x,x,5.2µM,n,u
CC(=O)c1ccc(NC(=S)Nc2ccc(Br)c(Cl)c2)cc1,n,n,n,u,u,u
CCNS(=O)(=O)c1ccc(NC(=O)c2cccc(NC(=O)C(CC)CC)c2)cc1,x,x,x,x,n,x
COc1ccc(S(=O)(=O)n2cnc3cc(C)c(C)cc32)cc1,13µM,n,n,u,u,u
Cc1ccc(N=Nc2c(O)[nH]c3ccc(F)cc23)cc1,u,n,n,n,n,n
Cc1ccc(CNC(=O)C(=O)Nc2c3c(nn2-c2ccc(F)cc2)CSC3)cc1,x,x,x,u,n,5.2µM
CCn1c(C(=O)N2CCc3ccccc3C2)cc2sccc21,n,n,n,u,u,u
COc1ccc(Nc2ncnc3onc(C)c23)c(OC)c1,x,x,x,n,n,n
COc1ccc(NS(=O)(=O)c2ccc(C)c(NC(=O)c3ccc(C)c(S(=O)(=O)N4CCOCC4)c3)c2)cc1,u,n,u,u,n,14.6µM
Cc1nn(-c2ccccn2)c2c1C(c1c(F)cccc1Cl)C1=C(N2)c2ccccc2C1=O (centres undefined),15µM,7.9µM,1.6µM,x,x,x
COc1ccc(-c2nc(-c3ccc4c(c3)OCO4)[nH]c2-c2ccc(OC)cc2)cc1,18µM,n,n[10 µM],u,n,u
COc1ccc(-c2nc3c(C)cc(Br)cn3c2Cc2ccsc2)cc1OC,x,x,x,u,n,u
COc1ccccc1Cc1c(-c2ccc(C)cc2)nc2c(C)cc(Br)cn12,x,x,x,20.6µM,u,20.6µM
CCn1c(C(=O)N2CCCC(C(=O)N3CCN(c4cc(C)ccc4C)CC3)C2)cc2sccc21 (centres undefined),x,x,x,u,n,13µM
Cc1cc(C)c(Nc2nc3ccccc3n3c(C)nnc23)c(C)c1,x,x,x,14.6µM,n,13µM
Cc1cccc(C)c1NC(=O)Nc1sc2nc3n(c(=O)c2c1C)CCC(C)CC3 (centres undefined),x,x,x,x,n,x
O=S(=O)(CCc1ccccc1)c1ccccc1,x,n,n,x,n,x
COc1ccc(CN(C)CC2CCCN(CCc3ccc(Cl)cc3)C2)cc1OC (centres undefined),n,n,n,u,n,u
CCc1ccc(OCC(=O)NC(=S)Nc2cccc(CO)c2)c(Br)c1,u,10µM,11.2µM,n,n,n
Clc1cccc(N2CCN(c3nnnn3-c3ccccc3)CC2)c1,n,n,n,n,n,n
